From PubChem
In the library only some 5.9% were active in any assay of this set; here they are far more common.
FBPA coupling cs: counter-screen for Giardia aldolase inhibitors: coupling enzyme system; coupling enzyme system counterscreen, AmpLite Red fluorescence; activity change, negative = inhibition, % at 58.2 µM, hits read low; 0.67% of 290,000 active; in the data active = activity change below about -30%
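Counterscreen of the coupled detection system alone, without aldolase: glyceraldehyde-3-phosphate coupling enzymes plus AmpLite Red readout. Compounds at 57.5 uM final, 10 min RT preincubation, 20 min RT reaction, fluorescence 525/598 nm.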
GALK inhibitor: galactokinase (human) inhibition; 0.007% of 270,000 active; P51570; Potency, µM (highest dose often 57.5 µM), for the others: at the top dose activity change, negative = inhibition, actives largely listed as inhibitors; Purified GALK, Kinase-Glo residual ATP luminescence; note: potency is the fitted concentration of half-maximal effect
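Luminescence from leftover ATP (Ultra-Glo luciferase/luciferin) served as read-out after a 1 h room-temperature reaction of 5 nM GALK with 35 uM ATP and 100 uM galactose.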
RORg inh: ROR gamma (mouse) transcription inhibition | P51450 | Drosophila S2 Gal4-RORgamma UAS-luciferase reporter, 20 h | Potency, µM (highest dose often 53.6 µM), inactives show top-dose activity change, negative = inhibition, most hits filed as inhibitors | 5.4% of 310,000 active; note: potency is the fitted concentration of half-maximal effect; nearly all actives have a fitted effect of over 60% in size
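Stable Schneider cell line, Gal4 DNA-binding domain fused to ROR gamma, UAS-luciferase. Cmpd 1 hr RT → CuSO4 700 uM final → 20 hr RT → luciferase reagent 10 min → luminescence.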
TrxR1 substrate: rat thioredoxin reductase 1 substrate activity | AID 588456 | Potency, µM (top dose mostly 114 µM), for inactives: at the top dose activity change, negative = substrate turnover | O89049 | purified TrxR1 substrate turnover, NADPH consumption readout | 0.01% of 390,000 active; note: potency is the fitted concentration of half-maximal effect; nearly all actives have a fitted effect of over 50% in size
Target sequence (O89049 whole entry, looked up): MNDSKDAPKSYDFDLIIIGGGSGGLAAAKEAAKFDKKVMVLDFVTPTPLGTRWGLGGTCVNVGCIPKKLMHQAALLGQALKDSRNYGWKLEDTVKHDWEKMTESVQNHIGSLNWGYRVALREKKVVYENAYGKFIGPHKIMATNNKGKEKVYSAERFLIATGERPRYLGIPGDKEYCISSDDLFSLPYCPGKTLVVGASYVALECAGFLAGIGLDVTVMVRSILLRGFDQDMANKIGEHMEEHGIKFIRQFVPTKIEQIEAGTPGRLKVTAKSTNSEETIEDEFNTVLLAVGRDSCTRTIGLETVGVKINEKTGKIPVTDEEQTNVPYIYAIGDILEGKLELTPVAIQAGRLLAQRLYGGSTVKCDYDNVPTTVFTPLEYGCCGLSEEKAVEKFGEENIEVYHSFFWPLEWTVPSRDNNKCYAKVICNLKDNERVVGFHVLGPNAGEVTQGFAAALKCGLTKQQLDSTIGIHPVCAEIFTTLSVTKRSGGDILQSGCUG
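Rat TrxR1, dispensed at 90 nM, was prereduced with 400 uM NADPH (final) for 5 min at ~22 deg C, then incubated with compound 15 min before 400 uM selenite. A first-read NADPH fluorescence drop versus no-compound background flagged substrates.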
rTrxR1 inhibitor: rat TrxR1 inhibition; Potency, µM (highest dose often 114 µM), for the others: at the top dose activity change, negative = inhibition, hits mostly inhibitors; 1% of 390,000 active; O89049; recombinant rTrxR1, NADPH fluorescence consumption, selenite substrate; note: potency is the fitted concentration of half-maximal effect; nearly all actives have a fitted effect of over 65% in size
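Rat TrxR1 (90 nM in the dispensed reagent) was pre-reduced with 400 uM NADPH for 5 min at room temperature, then incubated with compound for 15 min. After 400 uM selenite was added, NADPH fluorescence (Ex 340/Em 450 nm) was followed for 8 min.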
VP16 counter: counter-screen for ROR gamma inhibitors: Gal4-VP16 reporter | AID 2546 | Potency, µM (series often up to 53.6 µM), for inactives: top-dose activity, negative = inhibition, usual class: inhibitors | Drosophila S2 Gal4-VP16 UAS-luciferase, luminescence, 20 h | 3.5% of 310,000 active;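 note: Gal4-VP16 expression switched on by copper sulfate through the metallothionein promoter; potency is the fitted concentration of half-maximal effect; nearly all actives have a fitted effect of over 50% in size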
Starred values were filed as active, the others as inactive; ? = inconclusive; / = no result given; [ ] = remark or other dose. Unless noted, calls come from the whole dose curve; as a rule, active = well fitted curve in the direction sought with a large enough effect; inconclusive = small, poorly fitted or top-dose-only effect, or another doubt; inactive = no such curve, though single readings can be large; an effect the other way counts as inactive or inconclusive. % is set by controls: 0 for no effect and ±100 for the full control effect.

SMILES | FBPA coupling cs | GALK inhibitor | RORg inh | TrxR1 substrate | rTrxR1 inhibitor | VP16 counter
CC(C)CN(CC(C)C)C(=O)Nc1ccccc1F | 1 | -2% | 1% | 2% | 20% | 8%
C=CCNC(=S)Nc1cccc(NC(=S)NCC=C)c1 | -1 | -2% | 7.9µM* | 2% | -28% | ?
O=C(Cn1nnc(-c2ccccc2)n1)N/N=C/c1cccc([N+](=O)[O-])c1O | 1 | -1% | 1.8µM* | -3%[57.1 µM] | 2%[57.1 µM] | ?
O=c1c(C(c2ccc(Br)cc2)c2c(O)nc3n(c2=O)CCS3)c(O)nc2n1CCS2 | 7 | 0% | -1% | 4% | 1.6µM* | 2%
Cc1cc(Cl)ccc1-n1c(-c2cccnc2)n[nH]c1=S | 6 | -4% | ? | -10% | ? | ?
COC(=O)c1cn(NC(=O)C2CCCCC2)c(=O)c2ccccc12 | 6 | -1% | -6% | 4%[57.1 µM] | 25%[57.1 µM] | -1%
Cc1ccc(OCc2n[nH]c(=S)n2Cc2ccccc2)cc1 | 6 | -3% | 0.89µM* | 5%[57.1 µM] | -4%[57.1 µM] | 6.3µM*
O=C(Nc1cccc(C(F)(F)F)c1)Nc1nnc(N2CCCCCC2)s1 | / | / | / | -1% | 15% | /
CCOc1ccc(-n2cnc3scc(-c4ccc(OC)c(OC)c4)c3c2=O)cc1 | 2 | 1% | 35% | -14%[57.1 µM] | 28%[57.1 µM] | -3%
Cc1cc(C)n(CC(=O)N/N=C/c2cc(Br)cc([N+](=O)[O-])c2O)n1 | 12 | 1% | 0.63µM* | -15% | 2% | 0.89µM*
O=C(Nc1ccccc1)N(C1=NCCC1)c1ccccc1 | 4 | -2% | -4% | 14%[57.1 µM] | 15%[57.1 µM] | -1%
COC(=O)C[C@H]1c2ccccc2S(=O)(=O)N1c1ccc(N(C)C)cc1 | / | / | / | 0% | -14% | /
O=C(N/N=C/c1cn(Cc2ccccc2)c2ccccc12)c1cccnc1 | 1 | 0% | 7.1µM* | 4% | 6% | 8.9µM*
CCC(=O)Oc1ccc2oc(=O)cc(C)c2c1 | 1 | 1% | ? | 5% | 10% | 24%
COc1ccc2oc(=O)c(C(=O)Nc3cccc(C(C)=O)c3)cc2c1 | 1 | 3% | 2µM* | 4% | 16% | 5.6µM*
CCOC(=O)C1CCCN(CCC(=O)Nc2ccc(Br)cc2)C1 (stereo not drawn) | -4 | 0% | -7% | 6%[57.1 µM] | 12%[57.1 µM] | -2%
NC(=S)Nc1nc2ccccc2s1 | -2 | 6% | ? | 0%[57.1 µM] | 16%[57.1 µM] | 3.5µM*
O=C1N/C(=N\N=C\c2ccccn2)SC1Cc1cccc(SC(F)F)c1 (stereo not drawn) | 0 | -3% | 1.8µM* | -12% | -6% | 3.2µM*
COc1ccc(/C=N/NC(=O)c2cnccn2)c(OC)c1OC | -1 | 0% | 3% | -15% | 2% | -1%
O=C(NCC(=O)N1CCN(C(=O)c2ccco2)CC1)c1ccc(Cl)cc1 | / | / | / | 12% | 6% | /
O=C1c2ccccc2C(=O)N1COc1ccc(S(=O)(=O)N2CCOCC2)cc1[N+](=O)[O-] | -1 | 5% | -4% | 3% | 14% | -16%
O=c1c2ccccc2ncn1Cc1ccc(Cl)c(Cl)c1 | 0 | 8% | -6% | 3% | 26% | -19%
CC(/C=C/c1ccc(N(C)C)cc1)=N\N=C1\NC(=O)CC(C(=O)Nc2ccccc2)S1 (stereo not drawn) | 0 | -3% | 2.2µM* | -12% | ? | 3.5µM*
CC1CCC2C(=O)N3C(CCC(C)[C@@H]3c3cccc(N4CCOCC4)c3)C(=O)N2C1c1cccc(N2CCOCC2)c1 (stereo partly drawn) | -1 | / | -2%[10 µM] | / | / | 4%[10 µM]
Cc1cccc(N2CCN(S(=O)(=O)c3csc(C(N)=O)c3)CC2)c1C | / | / | / | -1% | 18% | /
Cc1c(CCOC(=O)CC23CC4CC(CC(C4)C2)C3)sc[n+]1CC(=O)c1ccccc1 | 2 | 6% | ? | -14% | -17% | 4.5µM*
CCNC(=S)NNC(=O)c1cc(CC(C)C)nc2ccccc12 | -4 | / | 0.4µM* | 12% | ? | ?
Cc1ccccc1C(=O)Nc1ccc2c(c1)OCCO2 | -2 | 6% | 8.9µM* | 4% | 22% | ?
